{
  "source": "PubChem BioAssay AID1347056",
  "about": "(Sanford-Burnham Center for Chemical Genomics, 2019)",
  "note": "Among all 360,000 compounds or so, about 3,600 (1%) were called active. The full list was thinned out, with actives kept by preference. Unmarked numbers belong to inactive results.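 The calls were made as follows: active = compounds whose plate-normalised and pattern-corrected inhibition of the luciferase reporter signal at the single screening dose is 50% or more; inactive = the rest.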",
  "data": [
    {"assay": "TROY pathway blockers in reporter cells – Q293 LMP1-TROYcd cells, NF-kB luciferase, uHTS, primary screen (AID 1347056)", "conditions": "4 h, at 10 µM, stronger effect = higher value", "values": [
      {"smiles": "CNc1cc(-c2c(OC)cccc2OC)ncn1", "inhibition": "-15.5%"},
      {"smiles": "CC(=O)c1cccc(-c2cnc3c(NC=O)cc(-c4cccc(C(=O)N(C)C)c4)cn23)c1", "inhibition": "-8.12%"},
      {"smiles": "NC(=O)C1CCN(C(=O)COc2ccc3c4c(c(=O)oc3c2)CCC4)CC1", "inhibition": "-10.9%"},
      {"smiles": "CCc1ccc(NC(=O)C(C)OC(=O)/C=C/c2cccc([N+](=O)[O-])c2)cc1", "note": "(stereo not given)", "inhibition": "7.86%"},
      {"smiles": "COc1cc2cc(C(=O)N/N=C/c3cccc(OC)c3OC)[nH]c2cc1OC", "inhibition": "69.2% (active)"},
      {"smiles": "COc1ccc(OC)c(NC(=O)CN(C)CCOc2ccc(Br)cc2)c1", "inhibition": "9.37%"},
      {"smiles": "COc1cc(/C(=C/c2ccccc2)c2ccccc2)c2c(c1)oc1ccccc12", "inhibition": "0.46%"},
      {"smiles": "O=C(COC(=O)Cn1[nH]c(=O)c2ccccc2c1=O)Nc1c(Cl)cccc1C(F)(F)F", "inhibition": "-7.36%"},
      {"smiles": "CCOc1cc(/C=N/NC(=O)OC)ccc1OCCSc1ccc(Cl)cc1", "inhibition": "14.9%"},
      {"smiles": "CN1CCN(c2ccc(NC(=O)c3ccc4c(c3)OCCO4)cc2Cl)CC1", "inhibition": "22.3%"},
      {"smiles": "Cc1ccccc1NC(=O)C(C)c1ccc(-c2ccccc2)c(F)c1", "note": "(stereo not given)", "inhibition": "-1.18%"},
      {"smiles": "Cc1cccnc1C(NC(=O)C1CCN(Cc2ccc(Cl)c(Cl)c2)CC1)c1ccc(Cl)cc1", "note": "(stereo not given)", "inhibition": "4.08%"},
      {"smiles": "CCOC(=O)c1ccc(NC(=S)N2CCN(c3ccccn3)CC2)cc1", "inhibition": "-15.3%"},
      {"smiles": "COc1ccccc1CNc1nc(Nc2ccccc2Cl)c2sccc2n1", "inhibition": "42.1%"},
      {"smiles": "O=C(CN1CCOCC1)Nc1ccc(NC(=O)CN2CCOCC2)c(Cl)c1", "inhibition": "-4.68%"},
      {"smiles": "CCOc1cccc2cc(C(=O)OCC(=O)Nc3c(C)cccc3CC)c(=O)oc12", "inhibition": "-77.6%"},
      {"smiles": "Cc1cccc(NC(=O)CSc2nc3[nH]ncc3c(=O)[nH]2)c1", "inhibition": "80.2% (active)"},
      {"smiles": "C=CCN(c1ccccc1C(=O)NCC(=O)OCC)S(=O)(=O)c1ccc(C)cc1", "inhibition": "1.62%"},
      {"smiles": "CCOc1ccc(NS(=O)(=O)c2ccc(Cl)c(C(=O)N(C)Cc3cccnc3)c2)cc1", "inhibition": "-2.69%"},
      {"smiles": "CC(Oc1ccc2c(-c3ccccc3)cc(=O)oc2c1)C(=O)NC(Cc1c[nH]c2ccccc12)C(=O)O", "note": "(stereo not given)", "inhibition": "-3.69%"},
      {"smiles": "CC(C)CCN1CCC(C)(NC(=O)c2ccccc2)C1=O", "note": "(stereo not given)", "inhibition": "-0.82%"},
      {"smiles": "CCOC(=O)C(=Cc1ccccc1)C(=O)c1ccccc1", "inhibition": "55% (active)"},
      {"smiles": "CCOC(=O)C1CCCN(C(=O)c2ccc(C)c(F)c2)CC1", "note": "(stereo not given)", "inhibition": "1.56%"},
      {"smiles": "OC[C@@H]1CN(Cc2ccncc2)C[C@H](n2cnc3c(N4CCN(c5ccccc5)CC4)ncnc32)O1", "inhibition": "37.7%"},
      {"smiles": "Nc1ccc(-n2nncc2-c2ccco2)cc1", "inhibition": "-12.6%"},
      {"smiles": "COc1ccc(C(=O)NC2CCCc3c2cnn3-c2cccc(C)c2C)c(OC)n1", "note": "(stereo not given)", "inhibition": "55.4% (active)"},
      {"smiles": "CC1(C)N=C(N)NC(Nc2ccc(Cl)cc2)=N1", "inhibition": "-5.09%"},
      {"smiles": "COc1cccc(NC(=O)COC(=O)c2ccc3ccccc3n2)c1", "inhibition": "-23.3%"},
      {"smiles": "O=C(CN1C(=O)/C(=C/c2ccccc2F)Sc2ccccc21)NCc1cccnc1", "inhibition": "44.7%"},
      {"smiles": "O=C(N/N=C/c1ccsc1)c1cc(O)cc(O)c1", "inhibition": "-3.65%"},
      {"smiles": "Cc1ccc(SC(CC(=O)c2ccc(C(C)(C)C)cc2)C(=O)O)cc1", "note": "(stereo not given)", "inhibition": "14.6%"},
      {"smiles": "O=C(Nc1cc(Cl)ccc1N1CCOCC1)c1ccc(N2CCCC2=O)cc1", "inhibition": "70.3% (active)"},
      {"smiles": "CC[C@@H]1Cc2cc(O)ccc2C2=C1c1ccc(O)cc1C[C@H]2CC", "inhibition": "59.9% (active)"},
      {"smiles": "COc1ccccc1C1C(C#N)=C(N)Oc2c1c(-c1ccccc1)nn2-c1ccccc1", "note": "(stereo not given)", "inhibition": "62% (active)"},
      {"smiles": "CCOc1ccc(C(C(=O)NC2CCCC2)N(C(=O)c2snc(C(N)=O)c2N)C2CCCC2)cc1", "note": "(stereo not given)", "inhibition": "-0.96%"},
      {"smiles": "COCCN1C(=O)c2oc3c(C)cc(C)cc3c(=O)c2C1c1cccc(O)c1", "note": "(stereo not given)", "inhibition": "1.51%"},
      {"smiles": "COc1ccc(OC)c(C(=O)NC2CCCc3c2cnn3-c2cc(C)cc(C)c2)c1", "note": "(stereo not given)", "inhibition": "-13.7%"},
      {"smiles": "O=C(Oc1ccc(-c2nnco2)cc1)c1ccc(F)c(S(=O)(=O)N2CCOCC2)c1", "inhibition": "40.2%"},
      {"smiles": "CCOc1ccc(CCNC(=O)CCc2nnc3ccc(N4CCCC4)nn23)cc1OCC", "inhibition": "3.54%"},
      {"smiles": "O=C(N/N=C/c1ccc(OC(=O)c2ccccc2Cl)cc1)c1ccc(O)cc1", "inhibition": "54.5% (active)"},
      {"smiles": "O=C(Nc1ccc2c(c1)OCO2)C1CC1(Cl)Cl", "note": "(stereo not given)", "inhibition": "-31.7%"},
      {"smiles": "CCn1c(CC(=O)Nc2ccccc2C)nnc1SCC(=O)NC1=NCCS1", "inhibition": "11%"},
      {"smiles": "CCOC(=O)Cn1c(O)c(N=NC(=O)CNC(=O)Cc2ccccc2)c2ccccc21", "inhibition": "-7.61%"},
      {"smiles": "CC1=NN(C(=O)CCCc2ccccc2)C(O)(C(F)(F)F)C1", "note": "(stereo not given)", "inhibition": "6.41%"},
      {"smiles": "Cc1ccc2nc(-c3ccc(NC(=O)c4cccnc4)cc3)oc2c1", "inhibition": "50.8% (active)"},
      {"smiles": "CN(C)C(=S)Nc1ccc(Br)cc1Cl", "inhibition": "2.66%"},
      {"smiles": "COc1ccc(C)cc1S(=O)(=O)NCCc1ccccc1", "inhibition": "10.5%"},
      {"smiles": "COc1ccc(-n2nnnc2SCC(=O)NCc2cccs2)cc1", "inhibition": "-11.6%"},
      {"smiles": "CN(c1ccc2nc3ccccc3c(=O)n2n1)C1CCCCC1", "inhibition": "90.3% (active)"},
      {"smiles": "Cc1noc(C)c1S(=O)(=O)N1CCCC(C(=O)Nc2nccs2)C1", "note": "(stereo not given)", "inhibition": "-32.5%"},
      {"smiles": "Cc1c(NC(=O)CCC2CCCCC2)cc(C(=O)N2CCOCC2)cc1[N+](=O)[O-]", "inhibition": "12.1%"},
      {"smiles": "CN1C(=O)/C(=C/C=C2\\SCCN2C)OC1=S", "inhibition": "-2.27%"},
      {"smiles": "CCNc1nc(NC(C)C)nc(N2CC(=O)N(CC(=O)OCC)C2=N)n1", "inhibition": "19.4%"},
      {"smiles": "CC(=O)c1cc2c(cc1NC(=O)Cn1nc(-c3ccc(F)cc3)ccc1=O)OCO2", "inhibition": "-13.6%"},
      {"smiles": "CCN(C(=O)CSc1nnc(-c2ccncc2)o1)c1ccccc1", "inhibition": "2.98%"},
      {"smiles": "Cc1ccc(-n2c(SCC(=O)N3CCC(C(=O)O)CC3)nc3ccccc3c2=O)cc1C", "inhibition": "28.8%"},
      {"smiles": "CC(C)(C)c1ccc(S(=O)(=O)N2CCN(C(=O)c3ccc4c(c3)C(=O)N(Cc3ccncc3)C4=O)CC2)cc1", "inhibition": "1.2%"},
      {"smiles": "Cc1ccc(NS(=O)(=O)c2ccc(-c3ccc(=O)[nH]n3)o2)c(C)c1", "inhibition": "-3.14%"},
      {"smiles": "N#CC(C(=O)c1ccc(S(=O)(=O)N2CCCCCC2)cc1)c1nc2ccccc2[nH]1", "note": "(stereo not given)", "inhibition": "51.6% (active)"},
      {"smiles": "O=C(Cc1ccccc1F)NC1CCSc2ccccc21", "note": "(stereo not given)", "inhibition": "6.21%"},
      {"smiles": "O=C(Nc1ccccc1Cl)c1ccccc1S(=O)(=O)c1ccccc1[N+](=O)[O-]", "inhibition": "-26.1%"},
      {"smiles": "COc1ccc(-c2c(C)cc3oc(=O)cc(-c4ccccc4)c3c2C)cc1F", "inhibition": "-22%"},
      {"smiles": "CCN1CCN(CCNC(=O)c2ccc3c(c2)NC(=O)/C(=C\\c2cccc(Cl)c2)S3)CC1", "inhibition": "2.74%"},
      {"smiles": "O=C(CN1C(=O)c2ccccc2S1(=O)=O)N1CCc2ccccc21", "inhibition": "89.1% (active)"},
      {"smiles": "Cc1ccccc1CSc1nnc(-c2ccccc2)c(=O)[nH]1", "inhibition": "-16.6%"},
      {"smiles": "CN(CCc1ccccn1)C(=O)c1ccc(OC2CCN(Cc3ccccn3)CC2)cc1", "inhibition": "50.2% (active)"},
      {"smiles": "COc1ccc(-c2cc(C(F)(F)F)nc(S(C)(=O)=O)n2)cc1OC", "inhibition": "55% (active)"},
      {"smiles": "S=C(NCCCc1cnc[nH]1)NCCCN(Cc1ccc(Cl)c(Cl)c1)c1ccc(Br)cn1", "inhibition": "8.84%"},
      {"smiles": "COc1cccc(C(=O)N2CCC(n3nccc3NC(=O)C3CCOC3)CC2)c1", "note": "(stereo not given)", "inhibition": "-1.36%"},
      {"smiles": "O=C1C=CC(=O)N1c1ccc(N2CCCCC2)cc1", "inhibition": "-3%"},
      {"smiles": "O=c1oc2ccccc2cc1-c1cn(-c2ccccc2)c(=S)[nH]1", "inhibition": "90.1% (active)"},
      {"smiles": "Cc1ccccc1NC(=O)C1CCN(C(=O)NC2CCCCC2)CC1", "inhibition": "-10.7%"},
      {"smiles": "O=S(=O)(c1ccc(Br)cc1)N1CCC(c2nc3ccccc3[nH]2)CC1", "inhibition": "2%"},
      {"smiles": "COc1ccc(-c2nc3ccc(Br)cn3c2Cc2ccc(C)cc2)cc1OC", "inhibition": "-36.6%"},
      {"smiles": "CCOC(=O)c1c(C)[nH]c(C)c1C(=O)CSc1nc(N)cc(N)n1", "inhibition": "4.52%"},
      {"smiles": "Cc1cccc(CS(=O)(=O)c2ncc(Cl)c(C(=O)Nc3ccc(F)cc3)n2)c1", "inhibition": "70.8% (active)"},
      {"smiles": "Cc1nnc(SCCCCSc2nnc(C)c(=O)[nH]2)[nH]c1=O", "inhibition": "-7.01%"},
      {"smiles": "O=C1CSC(=O)N1CCOCCN1C(=O)CSC1=O", "inhibition": "-11.1%"},
      {"smiles": "CC(=O)N1CCCc2cc(S(=O)(=O)N3CCCC(C(=O)N4CCN(c5cccc(Cl)c5)CC4)C3)ccc21", "note": "(stereo not given)", "inhibition": "54.2% (active)"},
      {"smiles": "CC(=O)c1cccc(NC(=O)C2CCN(C(=O)c3ccccc3Cl)CC2)c1", "inhibition": "1.66%"},
      {"smiles": "Cc1ccc(CSc2nc(-c3ccccc3)c(C#N)c(=O)[nH]2)cc1", "inhibition": "54% (active)"},
      {"smiles": "COc1cc(N2C(=O)CSC2=S)cc(OC)c1OC", "inhibition": "33.1%"},
      {"smiles": "O=C(/C=C/Sc1ncn[nH]1)c1ccc(Cl)cc1", "inhibition": "66% (active)"},
      {"smiles": "Cc1cc(OC(=O)c2ccc(OC(C)C)cc2)c([N+](=O)[O-])c(=O)[nH]1", "inhibition": "-22.1%"},
      {"smiles": "CCc1ccccc1OCC(=O)Nc1ccc(C)c(S(=O)(=O)N2CCCCCC2)c1", "inhibition": "3.2%"},
      {"smiles": "O=C(Nn1c(SCc2ccc([N+](=O)[O-])cc2)nc2ccccc2c1=O)c1ccc(F)cc1", "inhibition": "36.3%"},
      {"smiles": "Cc1ccc(F)cc1NC(=O)N1CCCN(c2ccc(C(F)(F)F)cn2)CC1", "inhibition": "8.63%"},
      {"smiles": "N#Cc1c(NC(=O)CCCl)sc2c1CCCCC2", "inhibition": "-37%"},
      {"smiles": "NC1=NC(=O)S/C1=C\\c1ccc(O)cc1", "inhibition": "-17.8%"},
      {"smiles": "NC(=O)C[n+]1cccc(C(N)=O)c1", "inhibition": "-13.6%"},
      {"smiles": "N#CC(Cc1cc2ccccc2n1S(=O)(=O)c1ccccc1)OCc1ccccc1", "note": "(stereo not given)", "inhibition": "-2.35%"},
      {"smiles": "COC(=O)C1=C(C)N=C2SC(C)C(=O)N2C1/C=C/c1ccccc1", "note": "(stereo not given)", "inhibition": "0.14%"},
      {"smiles": "N#Cc1ccccc1NC(=O)COc1c(Br)cc(Br)c2cccnc12", "inhibition": "4.34%"},
      {"smiles": "O=C(c1ccc2c(c1)N(Cc1ccc(F)cc1)C(=O)c1ccccc1S2(=O)=O)N1CCN(c2ccccn2)CC1", "inhibition": "11.9%"},
      {"smiles": "CN1C(=O)CC(c2ccccc2)C1=O", "note": "(stereo not given)", "inhibition": "0.86%"}
    ]}
  ]
}
